TbREL1 inh = TbREL1 RNA ligase inhibitors, primary screen, biochemical, FRET fluorescence; RNA-editing ligase 1, mitochondrial (Trypanosoma brucei brucei), P86926; TbREL1 RNA ligation; inhibition, % at 9.66 µM; 89,000 compounds, 0.49% hits; AID 1117264, 2014;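 active means inhibition above the mean inhibition across all screened compounds plus 3 SD, cut at about 11% in these data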;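 further: 0% = plate median of test wells and 100% = NSC42067 control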
Target sequence (P86926 whole entry, looked up): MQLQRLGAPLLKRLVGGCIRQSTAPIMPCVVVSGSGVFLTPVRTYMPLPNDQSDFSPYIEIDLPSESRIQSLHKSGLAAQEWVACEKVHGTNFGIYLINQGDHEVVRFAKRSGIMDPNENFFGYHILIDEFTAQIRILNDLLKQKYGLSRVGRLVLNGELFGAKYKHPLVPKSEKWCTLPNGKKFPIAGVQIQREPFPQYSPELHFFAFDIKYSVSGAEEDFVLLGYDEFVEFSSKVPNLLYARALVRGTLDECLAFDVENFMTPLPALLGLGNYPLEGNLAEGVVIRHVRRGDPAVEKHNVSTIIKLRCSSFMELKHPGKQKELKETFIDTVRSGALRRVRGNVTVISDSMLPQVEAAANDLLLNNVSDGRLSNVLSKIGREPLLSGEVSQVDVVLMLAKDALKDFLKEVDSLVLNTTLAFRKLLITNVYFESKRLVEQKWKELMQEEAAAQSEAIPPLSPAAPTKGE
TbREL1 conf = TbREL1 RNA ligase inhibitors, confirmation, biochemical, FRET fluorescence, triplicate | shares compounds with TbREL1 inh | TbREL1 RNA ligation | inhibition, % at 9.66 µM | 390 compounds, 37% hits;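 active means mean inhibition across replicates above a set limit taken from the earlier primary screen, cut at about 11% in these data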;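 further: 0% = REL1 with substrate and DMSO and 100% = REL1 plus control inhibitor NSC42067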
Starred values were filed as active, the others as inactive. Many of the other results were omitted from the sample, so hits are more common in it than they were.

SMILES | TbREL1 inh | others
COc1ccc(-c2noc(CN(C)Cc3ccccc3)n2)cc1 | -2
COC(=O)C1=C(C)N(C)C(=NCc2ccc(C(F)(F)F)cc2)NC1c1ccc(C(F)(F)F)cc1 (stereo unspecified) | 7
COC(=O)C1=C(C)N(C)C(=NCc2cccc(C(F)(F)F)c2)NC1c1ccccc1C(F)(F)F (stereo unspecified) | 11
COCCCNC(=O)CSc1nnc(-c2cccnc2)n1C1CCCCC1 | 0
O=C(Nc1ccc(F)cc1)OCc1cn(Cc2cc(F)ccc2F)nn1 | -1
Cc1ccc(-n2c(SCC(=O)c3ccc(F)cc3)nnc2-c2cnccn2)cc1 | -4
Cc1cc(=O)[nH]c(SCC(=O)c2ccc(C)c(C)c2)n1 | -2
O=C(c1ccccc1)c1c[nH]cc1-c1ccccc1 | -1
CCn1c2ccccc2c2cc(NC(=O)COC(=O)c3cc(Cl)cc(Cl)c3)ccc21 | -1
Cc1c(NC(=O)CN2CCN(c3ccccc3)CC2)c(=O)n(-c2ccccc2)n1C | 3
CC1CN(Cc2cc(=O)n3ccsc3n2)CC(C)O1 (stereo unspecified) | 1
Cc1ccccc1CN1CCCCC(NC(=O)c2ccccc2)C1=O (stereo unspecified) | 0
Cc1cc(NC(=O)C23CC4CC(CC(C4)C2)C3)n[nH]1 | 12* | TbREL1 conf=5
COc1ccc2c(c1)N=C(c1[nH]c3ccccc3c1CCN1C(=O)c3ccccc3C1=O)[C@]2(O)CCN1C(=O)c2ccccc2C1=O | 2
C=CCOC(=O)N1CCN(C(=O)c2ccc3c(c2)nc(C)n3C2CCCC2)CC1 | 3
Clc1ccc([C@H]2OC[C@@]3(CNCc4ccccc4)CS[C@H](c4ccc(Cl)cc4)N23)cc1 | 0
CCN(C(=O)COC(=O)c1cc([N+](=O)[O-])ccc1N1CCCCC1)C1CCS(=O)(=O)C1 (stereo unspecified) | 11* | TbREL1 conf=2
c1ccc(-c2nnc3n2N=C(c2ccc4ccccc4c2)CS3)cc1 | -1
CN(C)c1ccc(Cn2c(=O)n(Cc3ccc(C(=O)NCC4COC4)cc3)c(=O)c3ccccc32)cc1 | 4
CN1CCN(C2CCN(Cc3ccc(O)c4ncccc34)CC2)CC1 | 17* | TbREL1 conf=8
COC(=O)[C@]12CCCCC=C1N(Cc1ccc(OC)cc1)C(=O)[C@@H]2CC(=O)NCc1ccc(C)o1 | -2
c1cc2ccn(CC3CC3)c2cc1-c1ccc2ccn(CC3CC3)c2c1 | -1
O=C(N/N=C\c1ccccn1)c1cccc(C(=O)N/N=C\c2ccccn2)n1 | -7
CC(C)C[C@H]1COc2cc(Br)ccc2S(=O)(=O)N1Cc1ccc(Cl)cc1 | 1
CCOC(=O)[C@]12CCCC=C1N(CCCOC)C(=O)[C@@H]2CC(=O)N1CCC(c2ccccc2)CC1 | -3
SMILES | TbREL1 inh | others
COc1ccc(C(=O)NN)cc1COc1ccc(Br)cc1 | 6
CC(C)NCCOCCOc1ccc(Cl)cc1Br | 2
CCCSc1nnc(NC(=O)CSc2sc3c(O)cc(=O)[nH]c3c2C#N)s1 | 27* | TbREL1 conf=16*
COc1cc(O)c(C(CC(=O)N2CCCC(C)C2)c2ccccc2)c(OC)c1 (stereo unspecified) | 4
O=C(N/N=C/c1ccccn1)c1cccs1 | 12* | TbREL1 conf=6
Cc1cc(OCCOCCNCc2ccccc2)ccc1C(C)C | 19* | TbREL1 conf=9
O=C(/C=C/c1cn(-c2ccccc2)nc1-c1cccnc1)NCCN1CCOCC1 | 2
Cc1c(C(=O)NCc2ccccc2C(F)(F)F)sc(=O)n1Cc1cccc(C(F)(F)F)c1 | 2
COc1ccc(-c2nnc(SCC(=O)Nc3ccc4cn[nH]c4c3)n2Cc2ccco2)cc1 | 3
CSc1ccccc1NC(=O)CCc1ccccc1 | -3
Fc1ccccc1-c1n[nH]c(=S)n1N=Cc1ccc(-c2ccccc2)cc1 | 0
O=C(CSc1nnc(-c2ccccc2)n1-c1ccc(Cl)cc1)c1ccc(F)cc1 | 1
COc1cc(CN2C(=O)C(CCc3ccccc3)ON=C2c2cnccn2)cc(OC)c1 (stereo unspecified) | 2
CCCCc1ccc(-c2noc(CCC(=O)NCC)n2)cc1 | -5
O=C(CSc1nnc(-c2ccccc2)n1-c1ccc(Cl)cc1)NN=Cc1c[nH]c2ccccc12 | -3
CN(C(=O)c1ccccc1C(=O)OCC(=O)c1ccc(F)c(F)c1)C1CCCCC1 | 12* | TbREL1 conf=2
Cc1ccccc1NC(=S)N(CCN(C)C)C(C)c1cccnc1 (stereo unspecified) | -6
Cc1onc(-c2ccccc2)c1-c1n[nH]c(=S)n1-c1ccccc1 | 26* | TbREL1 conf=-1
CCOC(=O)c1oc2cccc(O)c2c1C | 1
CC(=O)c1ccc(-c2cc(C(C)=O)c3n(c2=O)CCC3)cc1 | -2
COC(=O)[C@@]12C[C@@H](CC(=O)NCc3cccc(C(F)(F)F)c3)C(=O)N(Cc3cccc4ccccc34)C1=CCC(C)(C)C2 | 3
CCC(C)N(C(=O)CN1C(=O)C2CCCCN2C(=O)c2ccccc21)C(C)CC (stereo unspecified) | -2
NC(=O)/C(=N\O)c1ccccc1 | 0
Oc1c(Cl)cc(CN2CCOCC2)c2cccnc12 | 2
O=C1Cc2cc(S(=O)(=O)N3CCN(c4ccc(C(=O)O)cc4)CC3)ccc2N1 | 4
SMILES | TbREL1 inh | others
CCC1CCCCN1S(=O)(=O)c1ccccc1[N+](=O)[O-] (stereo unspecified) | -2
O=C(COc1ccc(F)cc1Cl)Nc1nnc(-c2ccc(F)c(F)c2)o1 | 5
O=C(NC1CCCCC1)C1CCCN(S(=O)(=O)c2cccc3cccnc23)C1 (stereo unspecified) | 13* | TbREL1 conf=6
CCCC1CCC2(CCCN2CCOC(=O)Nc2cccc(Cl)c2)CC1 (stereo unspecified) | 2
O=C1/C(=C\c2ccco2)SC(=S)N1C1CCS(=O)(=O)C1 (stereo unspecified) | 19* | TbREL1 conf=1
COc1ccccc1N(Cc1ccccc1)S(=O)(=O)c1cccc(C(=O)Nc2cc(C)ccn2)c1 | 2
CCCC[C@H]1C2CC(OC(=O)Nc3ccc(C#N)cc3)C(C2)[C@H]2CCCCN21 (stereo partly specified) | 11* | TbREL1 conf=4
Nn1c(SCC(=O)Nc2c(Cl)cccc2Cl)nncc1=O | -1
C[C@@H]1Cc2cc(O)c(O)c(O)c2C(=O)O1 | 1
COC(=O)C[C@H]1CC[C@@H]2[C@H](COc3ccc(NC(=O)c4ccccc4OC)cc3C(=O)N2C)O1 | -5
CCn1c(=Nc2ccc(N3CCOCC3)cc2)ccc2ccccc21 | -1
CCOC(=O)C1CCN(C(=O)C(C)(C)NC(=O)Nc2ccc(C(F)(F)F)cc2Cl)CC1 | -3
C=CCn1c(SCc2cccc(C(F)(F)F)c2)nnc1-c1ccc(OC)cc1 | 0
CCC[C@H]1[C@@H](OC(=O)NCc2ccc(OC)cc2)CC[C@@]23CCCN2C(=O)CCC[C@@H]13 | -5

High-throughput results deposited in PubChem BioAssay by The Scripps Research Institute Molecular Screening Center.
